TDP1 cell CPT: DT40-hTDP1 cell growth loss with CPT | chicken DT40 Tdp1-/-;hTDP1 cells + 20 nM CPT, ATP luminescence, 48 h | actives 12% (n = 420,000) | AID 686979 | Potency, µM (doses to about 46.2 µM), without a hit: at the top dose activity change, negative = growth inhibition, most hits filed as inhibitors; note: potency is the fitted concentration of half-maximal effect; nearly all actives have a fitted effect of over 55% in size
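Cell growth measured by CellTiter-Glo luminescence after a minimum 48 h, 37 C compound exposure with 20 nM CPT in Tdp1-knockout DT40 cells stably expressing hTDP1, seeded 400/well; qHTS titration format.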
RORg inh: blocks mouse ROR gamma transcriptional activity; P51450; Drosophila S2 Gal4-RORgamma UAS-luciferase reporter, 20 h; Potency, µM (doses to about 53.6 µM), for the others: at the highest dose activity change, negative = inhibition, actives largely listed as inhibitors; actives 5.4% (n = 310,000); note: potency is the fitted concentration of half-maximal effect; nearly all actives have a fitted effect of over 60% in size
Target sequence (P51450 whole entry, looked up, the tested form may be a part): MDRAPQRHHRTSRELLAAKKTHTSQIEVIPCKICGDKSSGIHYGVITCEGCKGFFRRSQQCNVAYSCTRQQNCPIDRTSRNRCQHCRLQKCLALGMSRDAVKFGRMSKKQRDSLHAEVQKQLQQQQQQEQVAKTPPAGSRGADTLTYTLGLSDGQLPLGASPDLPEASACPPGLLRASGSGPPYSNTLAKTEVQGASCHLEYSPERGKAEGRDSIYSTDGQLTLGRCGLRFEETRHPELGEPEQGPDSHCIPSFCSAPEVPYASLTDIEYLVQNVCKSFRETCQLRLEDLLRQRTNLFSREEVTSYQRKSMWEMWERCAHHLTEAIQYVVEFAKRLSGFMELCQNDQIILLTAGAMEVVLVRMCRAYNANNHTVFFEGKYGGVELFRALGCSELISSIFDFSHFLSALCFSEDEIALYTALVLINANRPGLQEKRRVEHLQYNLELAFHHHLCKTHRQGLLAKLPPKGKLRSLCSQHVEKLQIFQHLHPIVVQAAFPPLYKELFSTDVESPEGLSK
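In this cell-based reporter format, copper sulfate (700 uM final) drives Gal4–ROR gamma fusion expression from a metallothionein promoter in Drosophila Schneider cells; compounds preincubated 1 hr, reporter read after 20 hr at ambient temperature.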
DT40 TDP1 no CPT: qHTS for Inhibitors of human tyrosyl-DNA phosphodiesterase 1 (TDP1): qHTS in cells in absence of CPT; actives 15% (n = 420,000); Potency, µM (doses to about 46.2 µM), inactives show top-dose activity change, negative = growth inhibition, actives largely listed as inhibitors; DT40 Tdp1-/- hTDP1 cells, no CPT, ATP luminescence, 48 h; AID 686978, 2013; note: potency is the fitted concentration of half-maximal effect; nearly all actives have a fitted effect of over 55% in size
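Compound effects on proliferation are scored in DT40 Tdp1-/-;hTDP1 cells in the absence of CPT. ATP levels (CellTiter-Glo luminescence) are recorded after a ≥48 hr, 37 °C incubation.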
Gal4-VP16 FLuc: Gal4-VP16 reporter inhibition counter-screen. actives 3.5% (n = 310,000). Drosophila S2 Gal4-VP16 UAS-luciferase, luminescence, 20 h. Potency, µM (doses to about 53.6 µM), for inactives: top-dose activity, negative = inhibition, most hits filed as inhibitors;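 note: Gal4-VP16 expression switched on by copper sulfate through the metallothionein promoter; potency is the fitted concentration of half-maximal effect; nearly all actives have a fitted effect of over 50% in size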
IL1B secr inh: inhibitors of inflammasome signaling (IL-1 beta secretion). THP-1 LPS/ATP IL-1B secretion, AlphaLISA, 16 h; active compounds read low. activity change, % at 57.5 µM. actives 4.7% (n = 360,000). AID 743279; in the data active = activity change below about -50%; inconclusive = mostly about -30% to -49%
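Secreted IL-1B measured by AlphaLISA bead assay after 16 h compound exposure of THP-1 cells; compounds (final up to 57.5 uM) added 1 h before LPS (250 ng/mL) and ATP (1.25 mM) stimulation; lower signal means less secretion.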
LDHA inh: LDHA (human) enzyme inhibition; P00338; purified LDHA, NADH/diaphorase-resazurin fluorescence; active compounds read low; activity change, % (values are at about 110 or 230 µM); actives 0.15% (n = 480,000); in the data active = activity change below about -30%; inconclusive = mostly about -25% to -30%;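 note: plate controls were DMSO wells for no effect and wells without enzyme for full effect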
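Resorufin fluorescence (ex540/em590), read at 0 and 20 min after diaphorase/resazurin addition, reports the NADH left after a 5 min room-temperature reaction of 2 nM human LDH5 with 0.06 mM NADH and 0.2 mM pyruvate.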
An asterisk follows results filed as active. Compounds with a hit are over-represented: about 18% of the library has one in this group of screens. Unless noted, calls come from the whole dose curve; as a rule, active = well fitted curve in the direction sought with a large enough effect; inconclusive = small, poorly fitted or top-dose-only effect, or another doubt; inactive = no such curve, though single readings can be large; an effect the other way counts as inactive or inconclusive. Unless noted, % is set by controls: 0 for no effect and ±100 for the full control effect.

`CCn1cnc2c1c(=O)n(CC(=O)NCC1(c3ccccc3)CC1)c(=O)n2Cc1ccccc1` gave LDHA inh -20.
For CCOc1ccc(NC(=O)C2CC(=O)NC(Nc3ccc(OCC)cc3)=N2)cc1 (stereo not drawn) the results were LDHA inh -2.
CC(=O)c1ccc(NC(=S)NCCSc2ccc(Cl)cc2)cc1 was read as LDHA inh 2.
Cc1ccc(NC(=O)c2ncoc2-c2cccc(C)c2)cc1 was read as LDHA inh 1.
Screening COc1ccc(Cn2c(=O)[nH]c3cc(C(=O)Nc4ccc(N5CCN(C)CC5)cc4)ccc32)cc1 returned TDP1 cell CPT inconclusive, RORg inh 15%, DT40 TDP1 no CPT inconclusive, Gal4-VP16 FLuc -5%, IL1B secr inh -59* and LDHA inh 4.
For Cc1cc(C)cc(NC(=S)NNC(=O)c2csc(C)c2)c1 the results were LDHA inh -1.
`CC(C)Oc1ccc(C(=O)/C(=C\c2cccs2)c2nc3ccccc3o2)cc1` gave TDP1 cell CPT inconclusive, RORg inh -37%, DT40 TDP1 no CPT inconclusive, Gal4-VP16 FLuc -15%, IL1B secr inh -67* and LDHA inh -2.
`COc1cccc(Nc2ncc3nc(-c4cc(F)cc(F)c4)c(=O)n(CCC#N)c3n2)c1` gave TDP1 cell CPT 12µM*, RORg inh 0%, DT40 TDP1 no CPT 16µM* and Gal4-VP16 FLuc 3%.
Cc1oc(-c2cccs2)nc1CC(=O)N1CCOC(C)C1 (stereo not drawn) was read as LDHA inh -3.
`CCOC(=O)C(C)Sc1ccc2nnc(-c3ccc(F)cc3)n2n1` (stereo not drawn) gave TDP1 cell CPT inconclusive, RORg inh -41%, DT40 TDP1 no CPT inconclusive, Gal4-VP16 FLuc -14%, IL1B secr inh 17 and LDHA inh -1.
For O=C(COc1ccccc1)Nc1ccc(Cl)c(-c2nc3ccccc3o2)c1 the results were LDHA inh -1.
COc1ccc(N(C(=O)Cn2nnc(-c3ccccc3F)n2)C(C(=O)NCC2CCCO2)c2ccc(Cl)cc2)cc1 (stereo not drawn) was read as TDP1 cell CPT inconclusive, RORg inh 2%, DT40 TDP1 no CPT 9.2µM*, Gal4-VP16 FLuc 5%, IL1B secr inh 13 and LDHA inh -9.
For Cc1cc(SCC(=O)Nc2ccccc2)n2ncc(-c3ccccc3)c2n1 the results were TDP1 cell CPT inconclusive, RORg inh -33%, DT40 TDP1 no CPT -56%, Gal4-VP16 FLuc -6%, IL1B secr inh -55* and LDHA inh -1.
N#Cc1ccc(-c2nc3cc(Cl)ccc3c(=O)n2O)cc1 was read as TDP1 cell CPT inconclusive, RORg inh -77%, DT40 TDP1 no CPT inconclusive, Gal4-VP16 FLuc inconclusive, IL1B secr inh 72 and LDHA inh 1.
CC1(C(=O)NCC2CC2)Cc2c(-c3cccc(C(N)=O)c3)ccnc2O1 (stereo not drawn) was read as TDP1 cell CPT inconclusive, DT40 TDP1 no CPT inconclusive, IL1B secr inh 13 and LDHA inh -5.
For COc1ccc(-c2nc3cnccc3o2)cc1NC(=O)c1ccccc1 the results were LDHA inh 2.
CCn1c(CNC(=O)C(C)(C)C)nc2ccccc21 was read as TDP1 cell CPT -8%, RORg inh 21%, DT40 TDP1 no CPT -19%, Gal4-VP16 FLuc -2%, IL1B secr inh -9 and LDHA inh 1.
For CC(C)c1ccccc1NC(=S)NCC1(N(C)C)CCCCC1 the results were TDP1 cell CPT -7%, RORg inh 16µM*, DT40 TDP1 no CPT 5%, Gal4-VP16 FLuc inconclusive, IL1B secr inh -25 and LDHA inh -2.
CC1=C(C(=O)OC2CCCCCC2)C(c2cccc(Cl)c2)CC(=O)N1 (stereo not drawn) was read as TDP1 cell CPT 18µM*, DT40 TDP1 no CPT 18µM* and LDHA inh -5.
`CC(C)OCc1ccc(CNC(=O)C2CCCCC2)cc1` gave LDHA inh 3.

Source: PubChem BioAssay (National Center for Advancing Translational Sciences (NCATS))
